Our source for the outcome and Potency values is PubChem BioAssay (Tox21).

Assay [1] in a line: qHTS assay to test for compound auto fluorescence at 535 nm (green) in HEK293 cells (AID 720680). For orientation: In qHTS, concentration-response curves come from the screen itself.
Assay [2] in a line: qHTS assay to test for compound auto fluorescence at 460 nm (blue) in HEK293 cell free culture (AID 720681). In short, it runs like this:
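Compounds were added to cell-free DMEM with 10% FBS and fluorescence read directly. The blue channel used 405 nm excitation and 460 nm emission, with triamterene as the reference fluorophore.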

Assay [3] is described as follows: qHTS assay to test for compound auto fluorescence at 535 nm (green) in HEK293 cell free culture (AID 720682). In short, it runs like this: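 Intrinsic compound fluorescence is measured in culture medium containing 10% FBS, with excitation at 485 nm and detection at 535 nm, referenced to fluorescein.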
The nature of assay [4]: qHTS assay to test for compound auto fluorescence at 590 nm (red) in HEK293 cell free culture (AID 720683). In short, it runs like this: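 Cell-free wells of DMEM with 10% FBS received compound, and intrinsic fluorescence was read at excitation/emission 540/590 nm. Values expressed as equivalence to Rose Bengal sodium.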
Assay [5] can be described thus: qHTS assay to test for compound auto fluorescence at 590 nm (red) in HepG2 cell free culture (AID 720684). In short, it runs like this:
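Compound was pinned into wells holding MEM with 10% FBS and no cells, and red fluorescence was read at Ex/Em 540/590 nm. Signal is expressed as auto fluorescence equivalency relative to Rose Bengal sodium.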

Assay [6] is described as follows: qHTS assay to test for compound auto fluorescence at 460 nm (blue) in HepG2 cell free culture (AID 720685). In short, it runs like this: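 Compound (23 nL) or DMSO pinned into cell-free MEM with 10% FBS; blue fluorescence read at 405/460 nm excitation/emission, expressed as auto-fluorescence equivalency to triamterene.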
Assay [7] in a line: qHTS assay to test for compound auto fluorescence at 535 nm (green) in HepG2 cell free culture (AID 720686).
A short description of assay [8]: qHTS assay to test for compound auto fluorescence at 460 nm (blue) in HepG2 cells (AID 720687). In short, it runs like this: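 HepG2 cells in MEM with 10% FBS, attached overnight at 37 C, were exposed to compound or DMSO for 1 hr at 37 C, 5% CO2. Blue fluorescence was read at 405/460 nm, with triamterene as reference fluorophore.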
In assay [9] the target is Glucocorticoid receptor (Homo sapiens) (UniProt P04150). Put plainly: qHTS assay to identify small molecule agonists of the glucocorticoid receptor (GR) signaling pathway (AID 720691; active means well fitted activation curve with a large enough effect in the signal ratio in the repeat runs, not every such curve was filed as active; inconclusive means weak or mixed curves, or effect the other way; inactive means no such curve, though single readings can be large or run the other way; the % refers to the signal ratio; further: potency means the concentration at half of the fitted maximal effect). Particulars: GR-bla HeLa, beta-lactamase reporter ratio, 18 h; activation: at 62.4 µM (top of the series). In short, it runs like this: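 Fluorescence intensity from LiveBLAzer B/G FRET substrate (2 h, room temperature) reports beta-lactamase expression driven by the glucocorticoid response element in GR-bla HeLa cells after 18 h compound exposure at 37 C.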
Sequence of Glucocorticoid receptor (Homo sapiens) (P04150 whole entry, looked up): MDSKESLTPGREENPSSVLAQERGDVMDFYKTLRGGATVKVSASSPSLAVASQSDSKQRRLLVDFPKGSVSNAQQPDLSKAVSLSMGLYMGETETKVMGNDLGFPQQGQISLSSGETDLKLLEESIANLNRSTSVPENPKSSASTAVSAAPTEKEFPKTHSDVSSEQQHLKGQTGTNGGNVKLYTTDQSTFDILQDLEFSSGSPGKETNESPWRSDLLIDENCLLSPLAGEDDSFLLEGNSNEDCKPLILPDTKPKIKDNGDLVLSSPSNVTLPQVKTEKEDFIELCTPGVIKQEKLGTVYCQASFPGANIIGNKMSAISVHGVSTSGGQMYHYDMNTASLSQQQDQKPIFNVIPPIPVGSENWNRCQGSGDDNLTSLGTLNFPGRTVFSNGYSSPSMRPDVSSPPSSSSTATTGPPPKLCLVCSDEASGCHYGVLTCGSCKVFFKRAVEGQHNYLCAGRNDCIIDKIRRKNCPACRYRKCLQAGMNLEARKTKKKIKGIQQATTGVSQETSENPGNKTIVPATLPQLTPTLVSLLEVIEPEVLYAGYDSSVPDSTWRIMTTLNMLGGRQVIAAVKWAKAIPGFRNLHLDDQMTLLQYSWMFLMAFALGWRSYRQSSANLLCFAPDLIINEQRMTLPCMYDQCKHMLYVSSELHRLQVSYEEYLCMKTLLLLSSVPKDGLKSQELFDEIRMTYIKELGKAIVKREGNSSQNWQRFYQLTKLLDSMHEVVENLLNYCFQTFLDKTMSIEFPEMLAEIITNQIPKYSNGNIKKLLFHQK

Assay [10] has the same target. Description: qHTS assay to identify small molecule antagonists of the glucocorticoid receptor (GR) signaling pathway (AID 720692; active means well fitted inhibition curve with a large enough effect in the signal ratio in the repeat runs, not every such curve was filed as active; inconclusive means weak or mixed curves, or effect the other way; inactive means no such curve, though single readings can be large or run the other way; the % refers to the signal ratio). In short, it runs like this:
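HeLa GR-bla cells; cmpd + dex 5 nM final, 18 h 37 C; LiveBLAzer B/G FRET substrate 2 h RT; fluorescence intensity read. Antagonist mode, qHTS.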

Some compounds were tested as several samples or in several runs, with calls that do not always agree. Active and inactive are the calls of the source. Unless noted, the call rests on the fitted dose curve; in most records, active means well fitted curve in the direction sought with a large enough effect in the repeat runs; inconclusive means weak or mixed curves; inactive means flat fitted curve, though single readings scatter.

As to `CCc1ncnc2cc(OC)c(OC)cc12`, the compound was classed as inactive in [1], in [3], in [4] and in assay [5]. Moreover, the Potency entry in [2], in assay [6], in [7], in assay [8] and in assay [9] was “inactive” throughout.

As for `Cc1cc(Br)ccc1NC(=O)CCl`, the compound was called inactive in assay [1], in assay [3], in assay [4] and in assay [5]. Further, the Potency entry in [2], in assay [6], in assay [7], in assay [8] and in assay [9] was “inactive” in each case.

Consider `O=S(=O)(O)CC(S)CS` (stereo unspecified), for which the call in assay [1], in assay [3], in [4] and in assay [5] was inactive. The Potency entry in [2], in assay [6], in [7], in assay [8] and in assay [9] was “inactive” in each case.

In the case of `O=C(O)COc1ccc(C(=O)c2cccs2)c(Cl)c1Cl`, the outcome in assay [1], in assay [3], in assay [4] and in [5] was inactive. The Potency entry in assay [2], in assay [6], in [7], in [8] and in assay [9] was “inactive” in each case.

As for `O=C(O)/C=C/C(=O)Nc1ccc(S(=O)(=O)Nc2nccs2)cc1`, the result in assay [1], in [3], in assay [4] and in [5] was inactive. The Potency entry in [2], in assay [6], in assay [7], in [8] and in assay [9] was “inactive” throughout.

For the compound `COc1c(Br)cc(Br)c(C)c1Br`, the outcome in assay [1], in [3], in [4] and in assay [5] was inactive. Also, the Potency entry in assay [2], in [6], in [7], in assay [8] and in assay [9] was “inactive” each time.

Consider `CN1CC[C@H](c2c(O)cc(O)c3c(=O)cc(-c4ccccc4Cl)oc23)[C@H](O)C1`, for which the outcome in [1], in assay [3], in assay [4] and in [5] was inactive. Besides, the Potency entry in [2], in assay [6], in assay [7] and in [8] was “inactive” throughout.

For the compound `C[N+]1(CCCCC[N+]2(C)CCCC2)CCCC1`, the outcome in [1], in [3], in assay [4] and in [5] was inactive. In addition, the Potency result in assay [2], in assay [6], in assay [7], in assay [8] and in assay [9] was “inactive” each time.

Turning to `CN[C@H](CC(C)C)C(=O)N[C@H]1C(=O)N[C@@H](CC(N)=O)C(=O)N[C@H]2C(=O)N[C@H]3C(=O)N[C@H](C(=O)N[C@@H](C(=O)O)c4cc(O)cc(O)c4-c4cc3ccc4O)[C@H](O)c3ccc(c(Cl)c3)Oc3cc2cc(c3O[C@@H]2O[C@H](CO)[C@@H](O)[C@H](O)[C@H]2O[C@H]2C[C@](C)(N)C(O)[C@H](C)O2)Oc2ccc(cc2Cl)[C@H]1O` (stereo partly specified), the compound was classed as inactive in assay [1], in assay [3], in assay [4] and in [5]. Moreover, the Potency entry in assay [2], in assay [6], in assay [7], in assay [8], in [9] and in assay [10] was “inactive” each time.

Turning to `CCN(CC)CCn1c(=O)c(Cc2ccc(OC)cc2)nc2ccccc21`, the result in [1], in assay [3], in [4] and in assay [5] was inactive. Moreover, the Potency entry in assay [2], in assay [6], in assay [7], in [8], in [9] and in assay [10] was “inactive” throughout.

Regarding `OCl`, the call in assay [1], in assay [3], in assay [4] and in assay [5] was inactive. Besides, the Potency entry in assay [2], in assay [6], in assay [7], in assay [8] and in assay [9] was “inactive” in each case.

As to `CC(C)=CCC/C(C)=C/CC/C(C)=C/CC/C=C(\C)CC/C=C(\C)CCC=C(C)C`, the result in assay [1], in assay [3], in assay [4] and in assay [5] was inactive. Further, the Potency entry in assay [2], in assay [6], in assay [7], in assay [8] and in assay [9] was “inactive” each time.

`CCOc1cc(CC(=O)N[C@@H](CC(C)C)c2ccccc2N2CCCCC2)ccc1C(=O)O`: the result in assay [1], in assay [3], in assay [4] and in assay [5] was inactive. For the same compound, the Potency result in [2], in assay [6], in assay [7] and in assay [8] was “inactive” in each case. Moreover, the Potency in [9] was 8.11 µM (active).

Turning to `CC(C)CCC[C@@H](C)[C@H]1CC[C@H]2[C@@H]3CC=C4C[C@@H](O)CC[C@]4(C)[C@H]3CC[C@]12C`, the result in assay [1], in assay [3], in [4] and in assay [5] was inactive. The Potency entry in assay [2], in assay [6], in assay [7], in [8], in [9] and in assay [10] was “inactive” throughout.

On to `CCSCC`, for which the compound was classed as inactive in assay [1], in assay [3], in assay [4] and in assay [5]. Further, the Potency result in assay [2], in assay [6], in [7], in [8], in assay [9] and in assay [10] was “inactive” each time.

With `Cc1c(N)nc([C@H](CC(N)=O)NC[C@H](N)C(N)=O)nc1C(=O)N[C@H](C(=O)N[C@H](C)[C@@H](O)[C@H](C)C(=O)N[C@H](C(=O)NCCc1nc(-c2nc(C(=O)NCCCCN=C(N)N)cs2)cs1)[C@@H](C)O)[C@@H](O[C@@H]1O[C@@H](CO)[C@@H](O)[C@H](O)[C@@H]1O[C@H]1O[C@H](CO)[C@@H](O)[C@H](OC(N)=O)[C@@H]1O)c1cnc[nH]1`, the outcome in [1], in [3], in assay [4] and in assay [5] was inactive. The Potency entry in assay [2], in assay [6], in assay [7] and in assay [8] was “inactive” in each case. For the same compound, the Potency in assay [9] was 848 nM [inconclusive] (active) and inactive.

As for `COC1=C(OC)C(=O)C(C/C=C(\C)CC/C=C(\C)CC/C=C(\C)CC/C=C(\C)CC/C=C(\C)CC/C=C(\C)CC/C=C(\C)CC/C=C(\C)CC/C=C(\C)CCC=C(C)C)=C(C)C1=O`, the compound was classed as inactive in assay [1], in assay [3], in assay [4] and in assay [5]. The Potency entry in assay [2], in [6], in assay [7], in assay [8] and in [9] was “inactive” throughout.
